The full list was thinned out, with hits kept by preference.
Pf Dd2 growth = qHTS Primary assay for Inhibitors of Plasmodium falciparum Dd2 growth in vitro | P. falciparum Dd2 growth, SYBR Green, 72 h | Potency, µM (doses to about 28.9 µM), for inactives: at the top dose activity, negative = inhibition, usual class: inhibitors | hit rate 4.3% among 120,000; active = well fitted inhibition curve with a large enough effect;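 also: plate controls were DMSO vehicle for no effect and reference drug for full effect; nearly all actives have a fitted effect of over 65% in size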
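Readout: SYBR Green fluorescence, 485 nm excitation, 535 nm emission, after ~16 h lysis at 37C. Before that, Dd2-infected red cells (2.5% hematocrit) grew 72 h with compound, 29 uM top final concentration.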
Starred values were filed as active, the others as inactive; i = inactive; ! = repeats disagree; [ ] = remark or other dose. Potency is read from the fitted curve at half-maximal effect.

SMILES	Pf Dd2 growth
Cn1cnc(S(=O)(=O)N2CC[C@@H]3C(=O)NCCCCCCN(Cc4ccncc4)[C@@H]3C2)c1	15.2%
Cc1ccc(NC(=O)Cn2c(-c3ccc(F)cc3)nc(C)c(CCO)c2=O)c(Cl)c1	i
CN1CCC(N2CCN(S(=O)(=O)c3ccccc3C(F)(F)F)CC2)C1=O (stereo not drawn)	-14.8%
COCCOC1CN(C2CCN(C(=O)CC3CCN(C(C)=O)CC3)CC2)C12CCCCC2 (stereo not drawn)	2.3%
CC(=O)N1CC[C@H](c2nc3ccc(F)cc3[nH]2)C1	-5.5%[44.1 µM]
O=C(NCc1cccs1)c1nc(-c2ccc(F)cc2)c2cnccn12	3.98µM*
Cc1ccc(C(=O)NCc2nnc3cc(-c4nc(C)no4)ccn23)cc1	i
CN(C(=O)Cc1cccc(Cl)c1)C1CCc2ccccc21 (stereo not drawn)	i
COc1ccc(-n2nc3ccc(NC(=O)COc4ccc(C)c(C)c4)cc3n2)cc1	6.3%
CC(C)NC(=O)N[C@H]1C[C@H]2C(=O)NC[C@@H](CCC(=O)N3CCCCC3)N2C1	8.2%[44.1 µM]
COCc1nnc2n1CCC(NC(=O)c1cc(C3CC3)[nH]n1)CC2 (stereo not drawn)	8.3%
C=CCNC(=O)c1ccc(-c2nnc3ccc(NC(=O)C4CCC4)cn23)cc1	3.16µM*
COc1ccc(Cl)cc1NS(=O)(=O)c1cc(Br)cc2c1N(C(=O)C1CC1)CC2	11.3%
Cc1cnc(-c2cccnc2)n1CC1CCN(CC2CC2)CC1	-14.6%
COCCNC(=O)CCCN1C(=O)COc2ccc(C(=O)COc3c(C)ccc(C)c3C)cc21	10µM*
O=C(Cn1c(=O)c2c(n1Cc1ccccc1)CN(Cc1ccccc1)CC2)NCc1cccc(F)c1	-2.7%
COc1ccc(Nc2c(-c3cc(Br)ccc3O)nc3ncccn23)cc1OC	1.26µM*
Cc1cccc(C(=O)Nc2cccc(C3OC(=O)N(Cc4ccccc4)C3C(=O)NCC(C)C)c2)c1 (stereo not drawn)	-8.1%
Cc1ccc(CNC(=O)C2CCc3nc(N4CCN(C(=O)C(C)C)CC4)sc3C2)o1 (stereo not drawn)	7.94µM*
O=C(NCCc1ccccc1)N(C1CCOCC1)C1CCN(Cc2ccccc2)CC1	5.62µM*
CCN1c2cc(C(=O)Nc3cccc(C)c3)ccc2C(=O)N2CCCCCC21 (stereo not drawn)	-15.0%
CN(Cc1ccc(N(C)C)cc1)Cc1cccn1C	3.6%[44.1 µM]
O=C(Nc1ccc(F)cc1F)C1CN(S(=O)(=O)c2cccnc2)CC12CCCCC2 (stereo not drawn)	i
CC(C)c1ccc(C2NC(=O)c3n[nH]c(-c4cccs4)c32)cc1 (stereo not drawn)	i
COc1cccc(N2C(=O)NC(=NC3CCCCC3)C23CCN(Cc2ccc(F)cc2)C3)c1 (stereo not drawn)	-1.1%
SMILES	Pf Dd2 growth
COc1ccc(-c2cc(C[C@@H]3CC[C@H](O)[C@@H](CNC(=O)c4ccc5c(c4)OCO5)O3)no2)cc1	-24.0%
COc1cccc(CN2CCC3(CC2)COc2ccccc2C(=O)N3)c1	i
COC(=O)CN1C(=O)[C@@H]2C[C@@H](O)CN2C2(CN(C3CCOCC3)C2)C1=O	32.5%[44.1 µM]
CCCCc1cc(C[C@H]2CNCC[C@H]2CC(=O)N(C)Cc2ccccc2)no1	6.31µM*
Cn1c(SCC(=O)Nc2ccc(F)cc2)nc2c([nH]c3ccccc32)c1=O	17.4%
Cn1ccnc1CNC(=O)C[C@@H]1C[C@H]2O[C@H](CN)[C@@H](O)[C@H]2O1	-11.6%[44.1 µM]
CCOc1ccc(-c2nc(C3CC(=O)N(c4ccc(OC)cc4)C3)no2)cc1 (stereo not drawn)	-25.8%
O=C1CC(c2ccccc2)N(Cc2ccncc2)CCCN(C(=O)c2ccc3ccccc3n2)CCN1 (stereo not drawn)	-6.9%
CCc1ccc(-c2cn3c(n2)sc2cc(C(=O)NC4CCCCC4)ccc23)cc1	i
COc1cccc(CN2CCCC3(CCN(C(=O)CNC(N)=O)C3)C2=O)c1OC (stereo not drawn)	-9.6%
Cc1ccc(C)c(Cn2cc(S(=O)(=O)c3ccc(Cl)cc3)c(=O)c3cc(F)ccc32)c1	i
COc1ncccc1-c1cnc2[nH]cc(CC(=O)NCc3ccco3)c2c1	i
O[C@@H]1CC(CNCc2nccs2)(COc2cccnc2)C[C@@H]1O (stereo partly drawn)	21.2%[44.1 µM]
COC[C@@H]1CN(Cc2ccc(OC)c(C)c2)C[C@H]1C(=O)NC1CC1	-2.1%
Cc1oc2ccc(O)c(CN(C)Cc3ccccc3)c2c1C(=O)Nc1cccc(Cl)c1C	3.16µM*
OC1(CN2CCN(c3ccc(F)c(Cl)c3)CC2)CCCNC1 (stereo not drawn)	7.94µM*
COCCN1C(=O)c2ccccc2C(C(=O)Nc2nc3c(s2)CCC3)C12CCCC2 (stereo not drawn)	12.6µM*
Cc1ccc(-n2nc(C)c([C@H]3C=C[C@@H](O)C3)c2C)cc1Cl	i
CN(Cc1ccccc1)C(=O)C[C@@H]1CCNC[C@@H]1Cc1cc(-c2ccccc2)on1	5.01µM*
CN(Cc1ccc(-c2ccccc2)cc1)C(=O)Nc1ccc(Cl)cc1	i
Cc1ccc(CNC(=O)c2noc(-c3ccc4c(c3)OCO4)n2)cc1	i
Clc1ccc2nc(N3CCC(NCCc4cccnc4)CC3)sc2c1	11.2µM*
C[C@@H](NC(=O)Cc1ccccc1)c1c(-c2ccc(F)cc2)noc1C(=O)O	i
COCc1cc(=O)n(CC(=O)Nc2cc(Cl)ccc2C)c(N2CCOCC2)n1	19.8%
Cc1cnc(CC2CCN(S(=O)(=O)c3ccccc3)C2)n1C(C)C (stereo not drawn)	3.16µM*
SMILES	Pf Dd2 growth
O=C(NCc1cc2n(n1)CCNC2)C(c1ccccc1)C1CCCC1 (stereo not drawn)	-29.8%
COCc1nc(C2CC(NC(=O)c3nnc4nc(C)ccn34)C2)cc(=O)[nH]1 (stereo not drawn)	-5.8%
CCS(=O)(=O)N1CCC2(CC1)CN(C1CCC1)CC2COC (stereo not drawn)	-21.5%
COc1ccc(NC(=O)CSc2nc3c([nH]c4ccccc43)c(=O)n2C)cc1	41.1%
COc1ccc(CN2CCC3(CC2)C(=NC2CCCCC2)NC(=O)N3c2cccc(OC)c2)cc1	-15.0%
COc1ccccc1NC(=O)c1c(NC(=O)COc2ccccc2)sc2c1CCCCC2	-3.3%
CC(C(=O)NCc1cccc(F)c1)C1CCOCC1 (stereo not drawn)	14.1%
CCOc1ccc(C(=O)N2CCC[C@H]2c2nc(-c3ccccc3)no2)cc1	-2.7%
CCOC(=O)c1c(C)[nH]c(CCC(=O)NCc2ccc(F)cc2)c1C	-14.1%
Cc1ccccc1NC(=O)C1=NO[C@@H]2CN(CCc3ccccc3)C[C@H]12	-14.6%[44.1 µM]
NC(=O)[C@H](Cc1cccs1)NC(=O)[C@@]1(O)C[C@@H](O)[C@H](O)[C@@H](NC(=O)NC2CCCCC2)C1	0.7%
Cc1cn2nc(C(=O)NCc3ccc(C(F)(F)F)cc3)cc2c(N2CCCC2)n1	-18.5%
CCCCCCN(CCC(=O)NC(C)C)C(=O)c1ccoc1	-11.1%
CCOc1ccc(NC(=O)c2ccc3c(c2)N(CC)C2CCCCN2C3=O)cc1 (stereo not drawn)	5.01µM*
COCCCNC(=O)C1CCN(Cc2nc(-c3ccc(OC)c(OC)c3)oc2C)CC1	8.5%
Cc1ccccc1-c1cc(-c2c(C)noc2C)c2cncn2c1	3.16µM*
